Results filed as inconclusive are left out. Unmarked numbers belong to inactive results. Activity calls are given as the source filed them. Calls follow the shape of the dose curve; as a rule, active = well fitted inhibition curve with a large enough effect; inconclusive = small, poorly fitted or top-dose-only effect; inactive = flat fitted curve, though single readings scatter.
What follows are compounds tested against Voltage-gated inwardly rectifying potassium channel KCNH2 (Homo sapiens) (UniProt Q12809) (assay: qHTS Assay for Small Molecule Inhibitors of the Human hERG Channel Activity (AID 588834;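 also: lower thallium flux fluorescence means stronger hERG block; nearly all actives have a fitted effect of over 50% in size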; as to activity change, negative = inhibition: top concentration of the series differs between compounds)). Details: U2OS BacMam hERG, FluxOR thallium flux fluorescence; series mostly up to 46.1 µM; activity change, negative = inhibition: at the top concentration.
Procedure, shortened: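 U2OS cells BacMam-transduced with hERG, 2000 cells/well, compound ~10 min at 37 °C before stimulation buffer. FluxOR thallium flux fluorescence read kinetically on FDSS; decrease indicates block; AC50 from Hill fits.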
% is scaled to controls: 0 for no effect and ±100 for the full control effect; potency is read from the fitted curve at half-maximal effect.

Voltage-gated inwardly rectifying potassium channel KCNH2 (Homo sapiens), sequence (Q12809 whole entry, looked up): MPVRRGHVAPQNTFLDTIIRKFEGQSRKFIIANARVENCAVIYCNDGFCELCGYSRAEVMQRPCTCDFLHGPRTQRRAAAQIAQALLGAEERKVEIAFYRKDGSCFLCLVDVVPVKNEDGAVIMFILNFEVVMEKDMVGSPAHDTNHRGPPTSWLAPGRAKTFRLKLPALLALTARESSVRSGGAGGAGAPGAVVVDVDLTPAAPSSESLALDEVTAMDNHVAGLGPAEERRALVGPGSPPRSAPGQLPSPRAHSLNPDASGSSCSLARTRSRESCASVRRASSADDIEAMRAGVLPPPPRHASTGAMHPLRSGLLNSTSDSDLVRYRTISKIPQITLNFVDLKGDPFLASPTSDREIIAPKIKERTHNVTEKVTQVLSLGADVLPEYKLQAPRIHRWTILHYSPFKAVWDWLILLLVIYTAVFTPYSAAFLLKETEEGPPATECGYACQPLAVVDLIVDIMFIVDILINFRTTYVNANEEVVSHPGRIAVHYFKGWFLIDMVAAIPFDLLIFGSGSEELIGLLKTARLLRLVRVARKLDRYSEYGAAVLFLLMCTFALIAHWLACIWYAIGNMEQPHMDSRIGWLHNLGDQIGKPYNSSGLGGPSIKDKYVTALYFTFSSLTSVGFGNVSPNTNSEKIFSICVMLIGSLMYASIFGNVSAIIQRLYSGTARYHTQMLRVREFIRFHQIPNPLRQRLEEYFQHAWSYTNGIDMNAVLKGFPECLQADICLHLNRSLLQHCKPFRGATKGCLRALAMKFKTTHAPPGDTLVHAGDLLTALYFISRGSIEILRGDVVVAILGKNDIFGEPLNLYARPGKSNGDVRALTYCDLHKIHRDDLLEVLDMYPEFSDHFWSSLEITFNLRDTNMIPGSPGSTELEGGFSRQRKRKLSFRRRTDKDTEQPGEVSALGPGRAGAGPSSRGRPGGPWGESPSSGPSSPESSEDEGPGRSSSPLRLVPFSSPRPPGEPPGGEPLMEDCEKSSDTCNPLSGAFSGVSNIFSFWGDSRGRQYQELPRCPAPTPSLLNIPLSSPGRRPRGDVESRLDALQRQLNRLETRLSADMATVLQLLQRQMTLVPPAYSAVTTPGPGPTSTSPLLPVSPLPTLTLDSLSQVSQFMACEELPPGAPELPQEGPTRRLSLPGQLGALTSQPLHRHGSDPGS

| Structure (SMILES) | activity change, negative = inhibition [%] | Potency |
| --- | --- | --- |
| O=[N+]([O-])c1cc(O)c(O)c([N+](=O)[O-])c1 | 7.24 | – |
| CCN(CC)C(=O)N[C@H]1C[C@@H]2c3cccc4[nH]cc(c34)C[C@H]2N(C)C1 | -5.04 | – |
| Clc1ccc(N2CC3CCC(C2)N3)nn1 | -22.1 | – |
| CO[C@H]1[C@@H](O)C[C@H](O[C@H]2[C@@H](O)C[C@H](O[C@H]3[C@@H](O)C[C@H](O[C@H]4CC[C@@]5(C)[C@H](CC[C@@H]6[C@@H]5C[C@@H](O)[C@]5(C)[C@@H](C7=CC(=O)OC7)CC[C@]65O)C4)O[C@@H]3C)O[C@@H]2C)O[C@@H]1C | 1.63 | – |
| C[C@H]1CC[C@]2(NC1)O[C@H]1C[C@H]3[C@@H]4CC[C@H]5C[C@@H](O)CC[C@]5(C)[C@H]4CC[C@]3(C)[C@H]1[C@@H]2C | 11 | – |
| C[N+]1(C)CCOC(O)(c2ccc(-c3ccc(C4(O)C[N+](C)(C)CCO4)cc3)cc2)C1 (centres undefined) | 15.7 | – |
| C[N+]1(C)CCN(c2ccccc2)CC1 | 12.7 | – |
| CCCn1c(=O)c2[nH]c(C3CCCC3)nc2n(CCCOC(=O)c2ccc(S(=O)(=O)F)cc2)c1=O | – | 14.1 µM (active) |
| NC(=O)c1cc(N2CC2)c([N+](=O)[O-])cc1[N+](=O)[O-] | 11.8 | – |
| NCCc1c[nH]c2ccc(C(N)=O)cc12 | 4.18 | – |
| COc1ccc2c(c1)C13CCCCC1C(C2)N(C)CC3 (centres undefined) | -27.6 | – |
| O=C1C=C2C=C[C@@H]3C[C@@]2(O1)[C@H]1CCCCN31 | 7.29 | – |
| NNC(=O)c1ccc(O)cc1 | 2.09 | – |
| C[C@H]1CC[C@]2(NC1)O[C@H]1C[C@H]3[C@@H]4CC[C@H]5C[C@@H](O[C@@H]6O[C@H](CO)[C@H](O[C@@H]7O[C@H](CO)[C@@H](O)[C@H](O[C@@H]8OC[C@@H](O)[C@H](O)[C@H]8O)[C@H]7O[C@@H]7O[C@H](CO)[C@@H](O)[C@H](O)[C@H]7O)[C@H](O)[C@H]6O)CC[C@]5(C)[C@H]4CC[C@]3(C)[C@H]1[C@@H]2C | – | 15.8 µM (active) |

— PubChem BioAssay (NCATS)
